We go through 5 sequences from PMC11006913.

Assay in all cases: PBM; 200 nM protein, PBS
What all share (conditions): dsDNA, one strand shown

Assay [1] concerns the target HESX1 (Homo sapiens, UniProt Q9UBX0 95-180, R165K).
Assay [2] addresses SHOX (Homo sapiens, UniProt O15266 103-189).
For another assay, the target named is ALX4 (Homo sapiens, UniProt Q9H161 200-286, Q225E).
The target of assay [3] is HESX1 (Homo sapiens, UniProt Q9UBX0 95-180).
The target of a further assay is MSX2 (Homo sapiens, UniProt P35548 130-214, R199I).
Assay [4] concerns the target ALX1 (Homo sapiens, UniProt Q15699 118-204, L144V).
Assay [5] addresses ALX3 (Homo sapiens, UniProt O95076 139-225, N203Q).
The target in assay [6] is SHOX (Homo sapiens, UniProt O15266 103-189, R173C).
The target in assay [7] is ALX1 (Homo sapiens, UniProt Q15699 118-204, L144R).
For assay [8], the target named is ALX3 (Homo sapiens, UniProt O95076 139-225).
Assay [9] has as its target HESX1 (Homo sapiens, UniProt Q9UBX0 95-180, R109Q).
Assay [10] concerns the target PROP1 (Homo sapiens, UniProt O75360 56-141, R99H).
The target of assay [11] is ALX3 (Homo sapiens, UniProt O95076 139-225, L168Q).
Assay [12] deals with HESX1 (Homo sapiens, UniProt Q9UBX0 95-180, P111T).
Assay [13] has as its target ALX3 (Homo sapiens, UniProt O95076 139-225, L168V).
For assay [14], the target named is HESX1 (Homo sapiens, UniProt Q9UBX0 95-180, F115L).
The target in assay [15] is ALX1 (Homo sapiens, UniProt Q15699 118-204).
Assay [16] has as its target ALX3 (Homo sapiens, UniProt O95076 139-225, N203S).
The target in assay [17] is PROP1 (Homo sapiens, UniProt O75360 56-141).
In assay [18] the target is PROP1 (Homo sapiens, UniProt O75360 56-141, F88S).
PROP1 (Homo sapiens, UniProt O75360 56-141, F88S), sequence (O75360 56-141 F88S): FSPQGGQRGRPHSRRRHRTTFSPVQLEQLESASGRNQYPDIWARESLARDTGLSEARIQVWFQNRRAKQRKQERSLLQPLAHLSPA

SHOX (Homo sapiens, UniProt O15266 103-189, R173C), sequence (O15266 103-189 R173C): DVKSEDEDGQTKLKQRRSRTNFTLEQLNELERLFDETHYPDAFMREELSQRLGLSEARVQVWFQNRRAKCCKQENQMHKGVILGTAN
HESX1 (Homo sapiens, UniProt Q9UBX0 95-180, R165K), sequence (Q9UBX0 95-180 R165K): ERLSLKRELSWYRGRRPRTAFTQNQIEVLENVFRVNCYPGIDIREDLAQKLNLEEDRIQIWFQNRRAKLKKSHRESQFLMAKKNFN
ALX3 (Homo sapiens, UniProt O95076 139-225, N203S), sequence (O95076 139-225 N203S): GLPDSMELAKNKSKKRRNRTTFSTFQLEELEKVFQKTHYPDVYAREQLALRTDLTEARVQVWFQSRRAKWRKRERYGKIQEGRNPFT
ALX4, sequence (Q9H161 200-286 Q225E): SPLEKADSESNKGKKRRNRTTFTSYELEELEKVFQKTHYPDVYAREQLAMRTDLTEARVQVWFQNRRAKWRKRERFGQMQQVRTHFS
SHOX (Homo sapiens, UniProt O15266 103-189), sequence (O15266 103-189): as the sequence (O15266 103-189 R173C) above, with C71R counted along it
ALX3 (Homo sapiens, UniProt O95076 139-225, L168Q), sequence (O95076 139-225 L168Q): as the sequence (O95076 139-225 N203S) above, with L30Q, S65N counted along it
HESX1 (Homo sapiens, UniProt Q9UBX0 95-180, F115L), sequence (Q9UBX0 95-180 F115L): as the sequence (Q9UBX0 95-180 R165K) above, with F21L, K71R counted along it
HESX1 (Homo sapiens, UniProt Q9UBX0 95-180, R109Q), sequence (Q9UBX0 95-180 R109Q): as the sequence (Q9UBX0 95-180 R165K) above, with R15Q, K71R counted along it
ALX3 (Homo sapiens, UniProt O95076 139-225, L168V), sequence (O95076 139-225 L168V): as the sequence (O95076 139-225 N203S) above, with L30V, S65N counted along it
HESX1 (Homo sapiens, UniProt Q9UBX0 95-180, P111T), sequence (Q9UBX0 95-180 P111T): as the sequence (Q9UBX0 95-180 R165K) above, with P17T, K71R counted along it
ALX3 (Homo sapiens, UniProt O95076 139-225), sequence (O95076 139-225): as the sequence (O95076 139-225 N203S) above, with S65N counted along it
ALX1 (Homo sapiens, UniProt Q15699 118-204, L144V), sequence (Q15699 118-204 L144V): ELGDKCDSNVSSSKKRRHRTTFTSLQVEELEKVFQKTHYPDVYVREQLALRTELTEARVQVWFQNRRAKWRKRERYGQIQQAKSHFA
ALX1 (Homo sapiens, UniProt Q15699 118-204, L144R), sequence (Q15699 118-204 L144R): as the sequence (Q15699 118-204 L144V) above, with V27R counted along it
PROP1 (Homo sapiens, UniProt O75360 56-141, R99H), sequence (O75360 56-141 R99H): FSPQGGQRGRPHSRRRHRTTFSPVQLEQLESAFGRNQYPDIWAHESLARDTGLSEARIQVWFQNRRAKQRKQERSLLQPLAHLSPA
HESX1 (Homo sapiens, UniProt Q9UBX0 95-180), sequence (Q9UBX0 95-180): as the sequence (Q9UBX0 95-180 R165K) above, with K71R counted along it
ALX3 (Homo sapiens, UniProt O95076 139-225, N203Q), sequence (O95076 139-225 N203Q): as the sequence (O95076 139-225 N203S) above, with S65Q counted along it
ALX1 (Homo sapiens, UniProt Q15699 118-204), sequence (Q15699 118-204): as the sequence (Q15699 118-204 L144V) above, with V27L counted along it
MSX2, sequence (P35548 130-214 R199I): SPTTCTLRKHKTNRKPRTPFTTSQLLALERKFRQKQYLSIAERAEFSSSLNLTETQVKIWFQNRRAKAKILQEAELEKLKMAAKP
PROP1 (Homo sapiens, UniProt O75360 56-141), sequence (O75360 56-141): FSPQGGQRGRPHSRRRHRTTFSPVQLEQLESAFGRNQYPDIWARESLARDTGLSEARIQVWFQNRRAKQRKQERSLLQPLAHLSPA

Take AATTAGCC: the binding signal was 11.4 upbm affinity estimate (log intensity, higher = more binding, comparable within an allelic series) in the assay with HESX1 [1]; 11.9 upbm affinity estimate (log intensity, higher = more binding, comparable within an allelic series) in the assay with SHOX [2]; 12.6 upbm affinity estimate (log intensity, higher = more binding, comparable within an allelic series) with ALX4; 11.5 upbm affinity estimate (log intensity, higher = more binding, comparable within an allelic series) in the assay with HESX1 [3]; 12.1 upbm affinity estimate (log intensity, higher = more binding, comparable within an allelic series) with MSX2; 11.2 upbm affinity estimate (log intensity, higher = more binding, comparable within an allelic series) with ALX1 [4]. For the same sequence, the binding signal in the assay with ALX3 [5] was 8.15 upbm affinity estimate (log intensity, higher = more binding, comparable within an allelic series); in the assay with SHOX [6], 9.22 upbm affinity estimate (log intensity, higher = more binding, comparable within an allelic series); with ALX1 [7] it was 10.8 upbm affinity estimate (log intensity, higher = more binding, comparable within an allelic series); with ALX3 [8], 12.3 upbm affinity estimate (log intensity, higher = more binding, comparable within an allelic series); with HESX1 [9], 8.71 upbm affinity estimate (log intensity, higher = more binding, comparable within an allelic series); with PROP1 [10], 10.8 upbm affinity estimate (log intensity, higher = more binding, comparable within an allelic series). Moreover, the binding signal was 10.1 upbm affinity estimate (log intensity, higher = more binding, comparable within an allelic series) with ALX3 [11]; 10.2 upbm affinity estimate (log intensity, higher = more binding, comparable within an allelic series) with HESX1 [12]; 9.65 upbm affinity estimate (log intensity, higher = more binding, comparable within an allelic series) in the assay with ALX3 [13]; 7.46 upbm affinity estimate (log intensity, higher = more binding, comparable within an allelic series) with HESX1 [14]; 12.4 upbm affinity estimate (log intensity, higher = more binding, comparable within an allelic series) with ALX1 [15]; 8.23 upbm affinity estimate (log intensity, higher = more binding, comparable within an allelic series) with ALX3 [16].

For the sequence CAATTACA, the binding signal in the assay with HESX1 [1] was 11.6 upbm affinity estimate (log intensity, higher = more binding, comparable within an allelic series); with SHOX [2], 11.4 upbm affinity estimate (log intensity, higher = more binding, comparable within an allelic series); with HESX1 [3], 11.9 upbm affinity estimate (log intensity, higher = more binding, comparable within an allelic series); with MSX2, 12.5 upbm affinity estimate (log intensity, higher = more binding, comparable within an allelic series); in the assay with SHOX [6], 9.07 upbm affinity estimate (log intensity, higher = more binding, comparable within an allelic series); with HESX1 [9], 8.6 upbm affinity estimate (log intensity, higher = more binding, comparable within an allelic series). The binding signal in the assay with PROP1 [10] was 10.8 upbm affinity estimate (log intensity, higher = more binding, comparable within an allelic series); in the assay with HESX1 [12], 10.2 upbm affinity estimate (log intensity, higher = more binding, comparable within an allelic series); with HESX1 [14], 7.44 upbm affinity estimate (log intensity, higher = more binding, comparable within an allelic series).

TAATTGAA: the binding signal with HESX1 [1] was 12.9 upbm affinity estimate (log intensity, higher = more binding, comparable within an allelic series); in the assay with SHOX [2], 12 upbm affinity estimate (log intensity, higher = more binding, comparable within an allelic series); in the assay with ALX4, 13.2 upbm affinity estimate (log intensity, higher = more binding, comparable within an allelic series); with HESX1 [3], 12.9 upbm affinity estimate (log intensity, higher = more binding, comparable within an allelic series); with MSX2 it was 12.5 upbm affinity estimate (log intensity, higher = more binding, comparable within an allelic series); with ALX1 [4] it was 11.6 upbm affinity estimate (log intensity, higher = more binding, comparable within an allelic series). For the same sequence, the binding signal was 8.33 upbm affinity estimate (log intensity, higher = more binding, comparable within an allelic series) in the assay with ALX3 [5]; 9.58 upbm affinity estimate (log intensity, higher = more binding, comparable within an allelic series) with SHOX [6]; 11.3 upbm affinity estimate (log intensity, higher = more binding, comparable within an allelic series) with ALX1 [7]; 12.5 upbm affinity estimate (log intensity, higher = more binding, comparable within an allelic series) in the assay with ALX3 [8]; 11.5 upbm affinity estimate (log intensity, higher = more binding, comparable within an allelic series) in the assay with PROP1 [17]; 9.18 upbm affinity estimate (log intensity, higher = more binding, comparable within an allelic series) with HESX1 [9]. In addition, the binding signal with PROP1 [10] was 11.6 upbm affinity estimate (log intensity, higher = more binding, comparable within an allelic series); in the assay with ALX3 [11] it was 10.6 upbm affinity estimate (log intensity, higher = more binding, comparable within an allelic series); in the assay with HESX1 [12] it was 11.4 upbm affinity estimate (log intensity, higher = more binding, comparable within an allelic series); with ALX3 [13], 10 upbm affinity estimate (log intensity, higher = more binding, comparable within an allelic series); with PROP1 [18], 7.68 upbm affinity estimate (log intensity, higher = more binding, comparable within an allelic series); with HESX1 [14], 7.71 upbm affinity estimate (log intensity, higher = more binding, comparable within an allelic series). Also, the binding signal with ALX1 [15] was 12.3 upbm affinity estimate (log intensity, higher = more binding, comparable within an allelic series); with ALX3 [16] it was 8.47 upbm affinity estimate (log intensity, higher = more binding, comparable within an allelic series).

Consider ATTAATGC, for which the binding signal is 8.93 upbm affinity estimate (log intensity, higher = more binding, comparable within an allelic series) with HESX1 [1] and 9.02 upbm affinity estimate (log intensity, higher = more binding, comparable within an allelic series) with HESX1 [3].

For the sequence CAATTAGG, the binding signal in the assay with HESX1 [1] is 12.5 upbm affinity estimate (log intensity, higher = more binding, comparable within an allelic series); with SHOX [2], 12.1 upbm affinity estimate (log intensity, higher = more binding, comparable within an allelic series); in the assay with ALX4, 12.8 upbm affinity estimate (log intensity, higher = more binding, comparable within an allelic series); with HESX1 [3], 12.7 upbm affinity estimate (log intensity, higher = more binding, comparable within an allelic series); in the assay with MSX2 it was 12.7 upbm affinity estimate (log intensity, higher = more binding, comparable within an allelic series); with ALX1 [4], 11.5 upbm affinity estimate (log intensity, higher = more binding, comparable within an allelic series). Moreover, the binding signal with ALX3 [5] was 8.27 upbm affinity estimate (log intensity, higher = more binding, comparable within an allelic series); with SHOX [6] it was 9.72 upbm affinity estimate (log intensity, higher = more binding, comparable within an allelic series); with ALX1 [7] it was 10.9 upbm affinity estimate (log intensity, higher = more binding, comparable within an allelic series); with ALX3 [8] it was 12.2 upbm affinity estimate (log intensity, higher = more binding, comparable within an allelic series); with PROP1 [17], 11.3 upbm affinity estimate (log intensity, higher = more binding, comparable within an allelic series); with HESX1 [9], 9.39 upbm affinity estimate (log intensity, higher = more binding, comparable within an allelic series). Besides, the binding signal is 11.5 upbm affinity estimate (log intensity, higher = more binding, comparable within an allelic series) with PROP1 [10]; 10.4 upbm affinity estimate (log intensity, higher = more binding, comparable within an allelic series) with ALX3 [11]; 11.2 upbm affinity estimate (log intensity, higher = more binding, comparable within an allelic series) in the assay with HESX1 [12]; 9.81 upbm affinity estimate (log intensity, higher = more binding, comparable within an allelic series) in the assay with ALX3 [13]; 7.6 upbm affinity estimate (log intensity, higher = more binding, comparable within an allelic series) with PROP1 [18]; 7.73 upbm affinity estimate (log intensity, higher = more binding, comparable within an allelic series) with HESX1 [14]. Moreover, the binding signal with ALX1 [15] is 12.1 upbm affinity estimate (log intensity, higher = more binding, comparable within an allelic series); with ALX3 [16], 8.37 upbm affinity estimate (log intensity, higher = more binding, comparable within an allelic series).
